The text below walks through data of PubChem BioAssay (Tox21).

Results filed as inconclusive are left out. Unmarked numbers belong to inactive results. The source made the active and inactive calls. Unless noted, the call rests on the fitted dose curve; in most records, active means well fitted curve in the direction sought with a large enough effect in the repeat runs; inconclusive means weak or mixed curves; inactive means no such curve, though single readings can be large; an effect the other way counts as inactive or inconclusive.

A short description of test [1]: qHTS assay to identify small molecule antagonists of the retinoid acid receptor (RAR) signaling pathway - cell viability counter screen (AID 1159551). Further: nearly all actives have a fitted effect of over 35% in size. A digest of the protocol:
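Following overnight attachment, C3RL4 reporter cells received DMSO-dissolved compounds and then retinol (1 uM final). Six hours later at 37 C, ATP content was measured by CellTiter-Glo luminescence.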
(Quantitative high-throughput screening tests each substance at several concentrations.)

A short description of test [2]: qHTS assay to identify small molecule antagonists of the retinoic acid receptor (RAR) signaling pathway (AID 1159552; further: nearly all actives have a fitted effect of over 50% in size). In short, it runs like this:
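Quantitative HTS in C3RL4 RARE-luciferase reporter cells. Compounds were added with 1 uM (final) retinol; luminescence was read after 6 hr.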

Test [3] is described as follows: qHTS assay to identify small molecule agonists of the retinoic acid receptor (RAR) signaling pathway (AID 1159553). Further: potency means the concentration at half of the fitted maximal effect. In short, it runs like this: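 Cell line C3RL4, RARE luciferase reporter. Treatment: compounds in DMSO, 6 hr, 37 C, 5% CO2, after overnight plating. Detection: luminescence, 30 min RT after reagent.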
The nature of test [4]: qHTS assay to identify small molecule antagonists of the estrogen related receptor (ERR) signaling pathway from Tox21 library - cell viability counter screen (AID 1224834). Further: nearly all actives have a fitted effect of over 30% in size. In short, it runs like this:
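Viability readout (CellTiter-Fluor fluorescence, 30 min at 37 C) multiplexed with the ERR assay; cells treated 17.5 h at 37 C with compounds delivered in DMSO.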

In test [5] the target is Luciferin 4-monooxygenase (Photinus pyralis) (UniProt P08659). Nature of the test: qHTS assay to identify small molecule inhibitors of firefly luciferase (AID 1224835). Further: nearly all actives have a fitted effect of over 25% in size. Further: potency means the concentration at half of the fitted maximal effect. On activity change, negative = inhibition: series mostly up to about 120 µM. In short, it runs like this: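 Biochemical qHTS: compounds run as interplate titrations against purified firefly enzyme, with D-luciferin and ATP each at its KM concentration. Light output recorded by CCD imaging.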
Luciferin 4-monooxygenase (Photinus pyralis), sequence (P08659 whole entry, looked up): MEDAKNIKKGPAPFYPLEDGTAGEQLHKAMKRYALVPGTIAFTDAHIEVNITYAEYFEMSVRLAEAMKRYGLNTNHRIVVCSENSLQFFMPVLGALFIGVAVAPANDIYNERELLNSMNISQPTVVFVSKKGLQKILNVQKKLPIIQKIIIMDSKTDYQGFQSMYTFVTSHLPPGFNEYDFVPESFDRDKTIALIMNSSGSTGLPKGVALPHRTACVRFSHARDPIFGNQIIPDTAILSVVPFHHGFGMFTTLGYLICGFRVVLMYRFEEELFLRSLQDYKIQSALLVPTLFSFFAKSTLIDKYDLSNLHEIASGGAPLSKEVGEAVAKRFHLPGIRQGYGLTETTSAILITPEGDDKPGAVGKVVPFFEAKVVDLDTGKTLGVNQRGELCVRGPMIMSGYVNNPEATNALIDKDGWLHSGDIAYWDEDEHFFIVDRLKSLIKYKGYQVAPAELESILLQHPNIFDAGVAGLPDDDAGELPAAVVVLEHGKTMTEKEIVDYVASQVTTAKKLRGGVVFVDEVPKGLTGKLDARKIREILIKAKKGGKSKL

A short description of test [6]: qHTS assay to identify small molecule agonists of the constitutive androstane receptor (CAR) signaling pathway - cell viability counter screen (AID 1224836). Further: series mostly up to about 92 µM; nearly all actives have a fitted effect of over 45% in size. In short, it runs like this: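 Counter screen multiplexed with the CAR reporter readout: HepG2 cells co-transfected with hCAR and the CYP2B6-2.2kb construct receive a 15-concentration compound series and 0.75 uM PK11195 (final), then CellTiter-Fluor fluorescence is read after 23 h.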

A short description of test [7]: qHTS assay to identify small molecule antagonists of the constitutive androstane receptor (CAR) signaling pathway - cell viability counter screen (AID 1224837). Further: series mostly up to about 92 µM; nearly all actives have a fitted effect of over 45% in size. In short, it runs like this: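 Fluorescence from CellTiter-Fluor served as the viability signal. Human hepatoma HepG2 cells stably bearing hCAR and CYP2B6-2.2kb received compound plus CITCO (50 nM final) for 23 hr.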

Test [8] concerns the target Nuclear receptor subfamily 1 group I member 3 (Homo sapiens) (UniProt Q14994). Put plainly: qHTS assay to identify small molecule antagonists of the constitutive androstane receptor (CAR) signaling pathway (AID 1224838).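 Further: HepG2 cells stably expressing hCAR with CYP2B6 luciferase reporter stimulated by CITCO; nearly all actives have a fitted effect of over 40% in size.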 A digest of the protocol:
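Quantitative HTS in double-stable HepG2-CYP2B6-hCAR cells. After 4 h plating, cells get compound (15 concentrations) and CITCO at 50 nM final, incubate 24 h at 37 C, then ONE-Glo luminescence is read.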

The target is the same in test [9]. Put plainly: qHTS assay to identify small molecule agonists of the constitutive androstane receptor (CAR) signaling pathway (AID 1224839). Further: nearly all actives have a fitted effect of over 15% in size. Further: potency means the concentration at half of the fitted maximal effect. On activation: series mostly up to about 92 µM. In short, it runs like this:
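A 15-concentration quantitative screen uses HepG2 cells co-transfected stably with human CAR and CYP2B6-2.2kb reporter. Treatment lasts 24 h with 0.75 uM PK11195 final present; ONE-Glo luminescence is the signal.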

The nature of test [10]: qHTS assay to identify small molecule antagonists of the estrogen related receptor signaling pathway with the pleiotropic PPARgamma coactivator (PGC) from Tox21 10K library - cell viability counter screen (AID 1224840; active means well fitted cell-killing curve with a large enough effect in the repeat runs, not every such curve was filed as active; further: nearly all actives have a fitted effect of over 40% in size). A digest of the protocol:
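Compounds in DMSO, alongside positive and negative controls, were pinned onto PGC/ERR cells (2,000 per well). Exposure lasted 17.5 hours at 37 C, followed by a 30-minute CellTiter-Fluor incubation and fluorescence reading.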

Test [11] addresses Thyrotropin receptor (Homo sapiens) (UniProt P16473). Nature of the test: qHTS assay to identify small molecule agonists of the thyroid stimulating hormone receptor (TSHR) signaling pathway (AID 1224843; calls by dose curve; further: nearly all actives have a fitted effect of over 45% in size). A digest of the protocol: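 TSHR-HEK293 cells in agonist mode, 30 min room-temperature step, then cAMP measured by competitive HTRF (cAMP-d2 with anti-cAMP cryptate) after 1 h at room temperature. Tested at 15 concentrations in triplicate.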

The nature of test [12]: qHTS assay to identify small molecule agonists of the hypoxia (HIF-1) signaling pathway - cell viability counter screen (AID 1224844; calls by dose curve; further: nearly all actives have a fitted effect of over 50% in size). A digest of the protocol:
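Luminescent ATP content (CellTiter-Glo, 30 min, room temperature) served as the viability measure in HRE-bla ME-180 cells exposed to compounds for 17 hrs in low-serum medium (0.5% dialyzed FBS).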

The nature of test [13]: qHTS assay to identify small molecule agonists of H2AX (AID 1224845; active means well fitted activation curve with a large enough effect in the signal ratio in the repeat runs, not every such curve was filed as active; the % refers to the signal ratio). In short, it runs like this: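 Wild-type CHO-K1 cells, plated overnight, exposed 3hr at 37C to 15 concentrations (0.76% DMSO final). Lysed, then HTRF anti-pH2AX (S139) cryptate and anti-H2AX-d2 antibodies, 24 hr room temperature; 665/620 nm emission read.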
Test [14] is described as follows: qHTS assay to identify small molecule agonists of H2AX - cell viability counter screen (AID 1224847; calls by dose curve; further: top concentration of the series differs between compounds; nearly all actives have a fitted effect of over 30% in size). A digest of the protocol:
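We seed wild-type CHO-K1 cells overnight, treat them for 3 hr at 37C with compounds in 15-concentration series, and quantify remaining viability by CellTiter-Glo luminescence.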

A short description of test [15]: qHTS RealTime-Glo MT Cell Viability Assay in HepG2 cells - 24 hour (AID 1224867). Further: nearly all actives have a fitted effect of over 50% in size. A digest of the protocol:
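HepG2 suspension premixed with RealTime-Glo reagents is plated at 600 cells per well and left 5 h at 37 C/5% CO2. Compounds in DMSO then go in, and bioluminescence reflecting viable cell number is recorded over 40 h.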

The nature of test [16]: qHTS assay to identify small molecule agonists of the hypoxia (HIF-1) signaling pathway (AID 1224846; active means well fitted activation curve with a large enough effect in the signal ratio in the repeat runs, not every such curve was filed as active; the % refers to the signal ratio). A digest of the protocol: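 Measured by blue/green FRET after loading CCF4-AM: beta-lactamase expressed from a hypoxia response element in ME-180 cells. Test agents were delivered in DMSO and left 17 hrs; cells had been plated 5 hrs earlier in low-serum (0.5% dialyzed FBS) medium.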
On the % scale 0 is the no-effect control and ±100 the full control effect.

Nuclear receptor subfamily 1 group I member 3 (Homo sapiens), sequence (Q14994 whole entry, looked up): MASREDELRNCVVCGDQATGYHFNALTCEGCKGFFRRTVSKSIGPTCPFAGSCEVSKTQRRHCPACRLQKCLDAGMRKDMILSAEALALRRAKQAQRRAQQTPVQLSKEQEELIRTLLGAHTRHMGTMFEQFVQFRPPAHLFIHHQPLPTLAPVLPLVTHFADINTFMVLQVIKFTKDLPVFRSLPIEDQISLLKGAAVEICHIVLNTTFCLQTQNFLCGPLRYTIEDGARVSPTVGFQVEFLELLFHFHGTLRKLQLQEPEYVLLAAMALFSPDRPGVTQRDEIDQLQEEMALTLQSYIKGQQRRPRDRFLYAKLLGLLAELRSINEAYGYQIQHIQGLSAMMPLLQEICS
Thyrotropin receptor (Homo sapiens), sequence (P16473 whole entry, looked up): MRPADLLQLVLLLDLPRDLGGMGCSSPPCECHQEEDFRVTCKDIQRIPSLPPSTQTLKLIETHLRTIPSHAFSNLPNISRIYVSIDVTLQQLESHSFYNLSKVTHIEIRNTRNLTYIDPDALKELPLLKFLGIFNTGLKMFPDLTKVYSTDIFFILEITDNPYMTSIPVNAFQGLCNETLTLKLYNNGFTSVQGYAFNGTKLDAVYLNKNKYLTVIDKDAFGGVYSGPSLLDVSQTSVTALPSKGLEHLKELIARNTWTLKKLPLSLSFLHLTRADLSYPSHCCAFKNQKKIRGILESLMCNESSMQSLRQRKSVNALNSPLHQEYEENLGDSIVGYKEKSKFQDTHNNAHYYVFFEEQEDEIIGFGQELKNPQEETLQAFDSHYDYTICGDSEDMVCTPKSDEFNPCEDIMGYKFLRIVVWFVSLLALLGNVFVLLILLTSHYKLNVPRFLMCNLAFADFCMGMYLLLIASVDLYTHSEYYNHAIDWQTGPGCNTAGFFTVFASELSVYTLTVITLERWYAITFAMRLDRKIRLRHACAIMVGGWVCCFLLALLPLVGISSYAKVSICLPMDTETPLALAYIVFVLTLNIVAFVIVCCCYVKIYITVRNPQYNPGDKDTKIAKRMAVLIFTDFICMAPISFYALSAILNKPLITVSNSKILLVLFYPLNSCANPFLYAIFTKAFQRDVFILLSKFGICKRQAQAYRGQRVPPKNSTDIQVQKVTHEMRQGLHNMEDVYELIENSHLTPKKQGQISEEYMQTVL

For the molecule `CC(C)(C)c1ccc(C(=O)CCCCl)cc1`, the outcome in test [1], in test [2], in test [4], in test [6], in test [7] and in test [8] was inactive. For the same molecule, the result in [10], in test [12], in test [13], in test [14] and in test [15] was inactive. Besides, the Potency in test [3] was 5.96 µM (active); in [5], 7.76 µM (active); in test [9], 21.1 µM (active). In addition, the Potency result in [11] was “inactive”.

With `CCCC(=O)CC`, the outcome in [1], in [2], in test [4], in [6], in test [7] and in test [8] was inactive. The molecule was called inactive in test [10], in [12], in [13], in [16] and in test [15]. The Potency result in test [3], in [5], in test [9] and in test [11] was “inactive” in each case.

For `C[C@@H]1CCC[C@H](C)N1CCCC(O)(c1ccccc1)c1ccccn1` (stereo partly specified), the result in test [1], in test [2], in test [4], in [6], in test [7] and in test [8] was inactive. Besides, the result in test [10], in test [13], in [16], in [14] and in test [15] was inactive. The Potency result in [3], in test [5], in test [9] and in test [11] was “inactive” throughout.

Regarding `C[C@@H]1CC[C@@]2(OC1)O[C@H]1C[C@H]3[C@@H]4CC[C@H]5C[C@@H](O)CC[C@]5(C)[C@H]4CC(=O)[C@]3(C)[C@H]1[C@@H]2C`, the activity change, negative = cytotoxicity in [1] was -1.39% [at 8.39 µM]; in test [7] it was 4.92% [at 8.39 µM]; in [14], -1.3% [at 14 µM]; in [15], -0.436% [at 6.97 µM]. The activity, negative = inhibition in [2] was -0.792% [at 8.39 µM]; in test [8], -17.4% [at 8.39 µM]. Further, the values for the activation in [3], in [9] and in test [11] were 0.12% [at 8.36 µM], 0.221% [at 8.39 µM] and -5.02% [at 8.39 µM], respectively. The values for the viability change, negative = cytotoxic in test [4], in test [6] and in test [10] were 0.595% [at 8.39 µM], 0.858% [at 8.39 µM] and -2.49% [at 8.39 µM], respectively. Besides, the activity change, negative = inhibition in test [5] is 8.12% [at 10.5 µM]. Moreover, in test [13], the activation (H2AX phosphorylation) is 0.205% [at 14 µM].

With `CCCCCCC(O)CO` (stereo unspecified), the outcome in [1], in [2], in test [4], in [6], in test [7] and in test [8] was inactive. For the same molecule, the molecule was called inactive in test [10], in test [12], in test [13], in test [16], in [14] and in test [15]. Moreover, the Potency entry in test [3], in test [5] and in test [9] was “inactive” in each case.

On to `CC1=C(O)C(=O)CO1`, for which the molecule was called inactive in [1], in test [2], in test [4], in test [6], in [7] and in [8]. The result in test [10], in [12], in test [13], in test [16] and in [15] was inactive. For the same molecule, the Potency entry in [3], in [5] and in [9] was “inactive” in each case.

On to `CCCCN=C(N)N=C(N)N`, for which the call in test [1], in test [2], in test [4], in [6], in test [7] and in test [8] was inactive. Also, the molecule was called inactive in test [10], in [12], in [13] and in test [15]. The Potency result in [3], in [5], in [9] and in [11] was “inactive” throughout.

On to `CC(C)(O)c1ccc(C(C)(C)O)cc1`, for which the result in test [1], in [2], in [4], in [6], in test [7] and in [8] was inactive. Besides, the outcome in [10], in test [12], in test [13] and in test [15] was inactive. The Potency entry in test [3], in test [5], in [9] and in test [11] was “inactive” in each case.

On to `CC[N+](C)(CC)CC`, for which the call in test [1], in test [2], in test [4], in [6], in test [7] and in [8] was inactive. Moreover, the outcome in test [10], in test [12], in test [13], in test [16], in test [14] and in test [15] was inactive. In addition, the Potency result in [3], in test [5] and in test [9] was “inactive” in each case.
